Screening results as filed in PubChem.
Tgondii IFNg: T. gondii growth inhibition under IFN-gamma; Toxoplasma gondii growth in IFN-gamma-treated host cells; hits give low values; activity change, negative = inhibition, % (test concentration not listed); 69,000 compounds, 3.8% hits; in the data active = activity change below about -70%, passing the limit was not always enough;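 note: host cells are HeLa cells infected with Toxoplasma gondii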
* = called active by the depositor; i = inactive. Shown is part of a subset that was picked to be rich in hits.

SMILES | Tgondii IFNg
O=C(Nc1cnn(-c2ncc(N3CCCC3)cn2)c1)C1CCCC1 | 53.7
Cc1nnc2c(=O)n(CC(=O)N3CCC(N4CCCCC4)CC3)c3cccnc3n12 | 5.4
CCS(=O)(=O)N1CCc2ncc(Cn3cccn3)n2CC1 | 4.9
O=S(=O)(Cc1cccc(C(F)(F)F)c1)Cc1ncc(-c2ccc(Cl)cc2)s1 | -31.9
CCCCCCCC(=O)O | 12.5
CNC[C@@H]1OCc2cn(nn2)CCCC(=O)N([C@H](C)CO)C[C@@H]1C | -46.1
COc1ccccc1NC(=O)N1CC[C@@H]2[C@H]1c1cc(C#Cc3cccc(F)c3)ccc1N(C)[C@@H]2CO | 7.1
Cc1cc2c(SCC(=O)N3CCCC(c4ccn[nH]4)C3)ncnc2s1 (configuration not stated) | 18.2
COCc1cncc2c1CCN(C(=O)c1ccc[nH]1)C2 | -66.5
FC(F)(F)c1ccc2nc(SCc3cc(Cl)cc4c3OCOC4)[nH]c2c1 | -80.7*
CCCCCCCCCCCCCCCC(=O)OC[C@H](NC(=O)C(Cl)Cl)[C@H](O)c1ccc([N+](=O)[O-])cc1 | 19.7
CCCC(=O)N1CCc2c([nH]c3ccccc23)C1c1cccc(OCC)c1 (configuration not stated) | 496.6
CC(=O)NC12CC3CC(C1)CC(C(=O)NC(C)CCc1ccc(F)cc1)(C3)C2 (configuration not stated) | 7.9
O=C(NCc1cccnc1)c1ccccc1NS(=O)(=O)c1cccs1 | 27.9
O=C(CCC1CCCC1)N1CCc2c([nH]c3ccccc23)C1c1ccc(F)cc1 (configuration not stated) | -66.7
Cc1ccc(-c2nnc(-c3nc(NCc4ccco4)c4ccccc4n3)o2)cc1 | 35.0
O=C(c1cccc(F)c1)N1CCc2c([nH]c3ccccc23)C1c1cccnc1 (configuration not stated) | -96.3*
C/C=C/c1ccc(C2[C@H]3CNC[C@@H]2N3S(=O)(=O)c2c(C)noc2C)cc1 (some centres not stated) | 1.2
CC(C)CN1CC2(CCN(C(=O)Cc3cccs3)CC2)C2(CCN(C)C2=O)C1 (configuration not stated) | 23.6
CSc1ncc2c(n1)-c1c(SC)sc(C(=O)Nc3ccc(Cl)cc3)c1CC2 | -84.9*
COc1cccc(CN2CCC3(COCc4cnc(-c5ccccc5)nc43)C2)c1 (configuration not stated) | -51.9
Cc1ccc2cc(C)c3nn(CCNC(=O)C4CSC(c5ccncc5)=N4)c(=O)n3c2c1 (configuration not stated) | -109.7*
Cc1cc(C)n(Cc2nc(-c3ccc(NC(=O)c4ccccc4F)cc3)oc2C)n1 | -40.5
Cc1[nH]c(-c2ccccc2)nc1C(=O)N1C[C@@H]2[C@@H]3CC[C@@H](C3)[C@@H]2C1 | -8.5
O=C(NCc1ccccc1)C1CC2(CO1)CN(C(=O)c1ccc(F)cc1)c1ccccc12 (configuration not stated) | -17.2
SMILES | Tgondii IFNg
CC1=C(C(=O)NCCCN2CC(C)CC(C)C2)C2(CCCCCC2)OC1=O (configuration not stated) | 58.3
Cc1nc2ccccn2c(=O)c1CCN1CCC(C(=O)c2ccc(F)cc2)CC1 | 3.8
COc1ccc(-c2cc(F)c(OC)c(F)c2)cn1 | -8.9
Oc1ccc(CN2CCOc3c(O)cc(-c4cccc(Cl)c4)cc3C2)cc1 | 2.9
Cc1oc(C2CCN(C(=O)C3CCCO3)CC2)nc1C(=O)N1CCSCC1 (configuration not stated) | 10.3
O=C(O)COCCN1CCN(C(c2ccccc2)c2ccc(Cl)cc2)CC1 (configuration not stated) | 18.2
Cc1c(C(=O)N(C)Cc2ccco2)sc2ncnc(N3CCCCCCC3)c12 | -11.6
Cc1ccc(S(=O)(=O)Nc2cc(C(C)(C)C)sc2C#N)cc1 | 1.2
CC(=O)OC1CCC2C3CCc4cc(O)ccc4C3CCC12C (configuration not stated) | -27.8
COc1ccc2c(c1)NC1(CCN(C(=O)CCc3cc(OC)c(OC)c(OC)c3)CC1)c1cccn1-2 | 23.7
O=C(CC(Sc1ccc(Cl)cc1)c1ccc(Cl)cc1)c1ccccc1 (configuration not stated) | -111.9*
Cc1nc2ccccc2n1CC(O)Cn1c2ccccc2c2ccccc21 (configuration not stated) | -0.9
Clc1nnc(N2CCCCC2)c2ccccc12 | -88.3*
CCOC(=O)c1c(NC(=O)CSc2nc(C)cc(C)n2)sc(C(C)=O)c1C | -24.0
COc1cccc2c1C(=O)c1c(O)c3c(c(O)c1C2=O)C[C@@](O)(C(=O)CO)C[C@@H]3OC1C[C@H](N)[C@H](O)[C@H](C)O1 (some centres not stated) | -89.6*
C=CC(=O)Nc1cccc(Nc2nc(Nc3ccc(N4CCN(C(C)=O)CC4)cc3OC)ncc2C(F)(F)F)c1 | 1.8
COc1ccc(NS(=O)(=O)c2ccc(NC(=O)c3cc4ccccc4o3)cc2)cc1 | -70.5*
